# Source: PubChem BioAssay (NCATS)
# “And” between values parts separate entries of the source, which are not always exact repeats. Identical values can stand only once. Values without a mark were called inactive. Records with an inconclusive call do not appear. Where a call stands in place of a potency, no number is given. The source made the active and inactive calls. Unless noted, the call rests on the fitted dose curve; in most records, active means well fitted curve in the direction sought with a large enough effect; inconclusive means small, poorly fitted or top-dose-only effect, or another doubt; inactive means no such curve, though single readings can be large; an effect the other way counts as inactive or inconclusive.
# What was measured:
# [1] = Cell Viability - HepG2 (AID 433; calls by dose curve;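 further: potency means the concentration at half of the fitted maximal effect; cells exposed to compound for 40 hours; potency for ATP loss meaning cytotoxicity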); conditions: qHTS
# Method in brief: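 HepG2 hepatocellular carcinoma cells (1500/well) were treated with compounds for 40 h at 37 °C in complete medium; intracellular ATP was read by CellTiter-Glo luminescence. Data were normalized to DMSO and 100 uM tamoxifen, and AC50 came from Hill fits.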
# [2] = Cell Viability - NIH 3T3 (AID 541); conditions: NIH 3T3 cell viability, qHTS; activity change, negative = cytotoxicity: at 92.2 µM (top of the series);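 further: cells exposed to compound for 40 hours; nearly all actives have a fitted effect of over 25% in size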; further: potency means the concentration at half of the fitted maximal effect
# Method in brief: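 Cells seeded at 1000/well, rested 5 hr at 37 °C, then dosed and incubated 40 hr at 37 °C. CellTiter-Glo added, 20 min room temperature, luminescence read. AC50 by Hill fit.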
# [3] = Cell Viability - SH-SY5Y (AID 544); conditions: SH-SY5Y neuroblastoma cell viability; viability change, negative = cytotoxic: at 92.2 µM (top of the series);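 further: cells exposed to compound for 40 hours; nearly all actives have a fitted effect of over 55% in size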; further: potency means the concentration at half of the fitted maximal effect
# Method in brief: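 Cells were plated at 1500 per well and allowed 5 hr at 37 °C. Compounds were added across a concentration range and incubated 40 hr at 37 °C. CellTiter-Glo was added for 20 min at room temperature before luminescence reading.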
# [4] = Cell Viability - LYMP2-001 (AID 921); conditions: LYMP2-001 lymphoblastoid cell viability; series mostly up to 92.2 µM; further: nearly all actives have a fitted effect of over 70% in size; further: potency means the concentration at half of the fitted maximal effect
# Method in brief: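 Human lymphoblastoid cells (Coriell), 2500 per well, were preincubated 5 hr at 37 C, then exposed to compounds in complete medium for 24 hr at 37 C. Cellular ATP was read by CellTiter-Glo luminescence; AC50 from Hill fits of concentration-response data.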
# [5] = Cell Viability - LYMP1-003 - Assay at 40 hr (AID 964); conditions: LYMP1-003 lymphoblastoid viability; series mostly up to 92.2 µM; further: nearly all actives have a fitted effect of over 60% in size
# Method in brief: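 Luminescent ATP signal (CellTiter-Glo) served as the viability read-out after 40 hr compound treatment of human lymphoblastoid LYMP1-003 cells at 37 C. Decreases in ATP were fitted with the Hill equation to give AC50.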
# [6] = Cell Viability - LYMP2-003 (AID 965); conditions: LYMP2-003 lymphoblastoid cell viability; series mostly up to 92.2 µM;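 further: cells exposed to compounds for 24 h before reading; nearly all actives have a fitted effect of over 50% in size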; further: potency means the concentration at half of the fitted maximal effect
# Method in brief: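 Human lymphoblastoid cells (2500/well) were pre-incubated 5 hr at 37 C, then exposed to compounds over a concentration range for 24 hr at 37 C. Intracellular ATP was read by CellTiter-Glo luminescence; AC50 came from Hill-equation fits.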
# [7] = Cell Viability - LYMP2-015 (AID 971); conditions: LYMP2-015 lymphoblastoid cell viability; series mostly up to 92.2 µM; further: nearly all actives have a fitted effect of over 55% in size; further: potency means the concentration at half of the fitted maximal effect
# Method in brief: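 Cells are seeded at 2500 per well and incubated 5 hr at 37 C. Compounds are added across a concentration series for 24 hr at 37 C. CellTiter-Glo is added, and luminescence is read after 30 min at room temperature.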
# [8] = Cell Viability - LYMP2-017 (AID 972); conditions: LYMP2-017 lymphoblastoid cell viability; series mostly up to 92.2 µM; further: nearly all actives have a fitted effect of over 55% in size
# Method in brief: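 Cytotoxicity is scored as a concentration-dependent drop in cellular ATP in a human lymphoblastoid line after 24 hr treatment at 37 C. Values are AC50s from Hill-equation modelling.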
# [9] = Cell Viability - LYMP2-021 (AID 974); conditions: LYMP2-021 lymphoblastoid cells viability; series mostly up to 92.2 µM;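 further: compound exposure lasts 24 hours at 37 °C; nearly all actives have a fitted effect of over 55% in size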; further: potency means the concentration at half of the fitted maximal effect
# Method in brief: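 Loss of cellular ATP, measured with a luciferase-based CellTiter-Glo readout, serves as the toxicity signal in human lymphoblastoid cells treated for 24 hours at 37 C. Potency is reported as AC50 from a standard Hill model.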
# [10] = Cell Viability - LYMP2-006 (AID 978); conditions: LYMP2-006 lymphoblastoid cell viability, qHTS; series mostly up to 92.2 µM; further: nearly all actives have a fitted effect of over 60% in size
# Method in brief: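 Human lymphoblastoid cells, 2500 per well, were preincubated 5 hr at 37 C, then exposed to compounds for 24 hr at 37 C in complete medium. Viability was read as intracellular ATP by CellTiter-Glo luminescence; AC50 from Hill-equation fits of qHTS concentration-response data.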
# [11] = Cell Viability - LYMP2-010 (AID 981); conditions: LYMP2-010 lymphoblastoid cell viability, qHTS; series mostly up to 92.2 µM; further: nearly all actives have a fitted effect of over 55% in size; further: potency means the concentration at half of the fitted maximal effect
# Method in brief: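 Steps: seed 2500 LYMP2-010 cells per well; incubate 5 hr at 37 C; add compound; incubate 24 hr at 37 C; add CellTiter-Glo, wait 30 min at room temperature; read luminescence. Concentration-response fitted to Hill equation for AC50.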
# [12] = Cell Viability - LYMP2-012 (AID 982); conditions: LYMP2-012 lymphoblastoid cell viability qHTS; series mostly up to 92.2 µM; further: potency means the concentration at half of the fitted maximal effect
# [13] = Cell Viability - LYMP2-016 (AID 984); conditions: LYMP2-016 lymphoblastoid cell viability, qHTS; series mostly up to 92.2 µM; further: nearly all actives have a fitted effect of over 55% in size; further: potency means the concentration at half of the fitted maximal effect
# Method in brief: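 Human lymphoblastoid cells (LYMP2-016), 2500/well in complete medium, preincubated 5 hr at 37 C, then compound-treated 24 hr at 37 C. Intracellular ATP read by CellTiter-Glo luminescence after 30 min at room temperature; AC50 from Hill-equation concentration-response fits.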
# [14] = Cell Viability - LYMP2-020 (AID 986); conditions: series mostly up to 92.2 µM; further: nearly all actives have a fitted effect of over 55% in size; further: potency means the concentration at half of the fitted maximal effect
# Method in brief: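 Seed 2500 cells per well and incubate 5 hr at 37 C. Add compounds at a concentration series and incubate 24 hr at 37 C. Add CellTiter-Glo, wait 30 min at RT, read luminescence, and fit a Hill curve for AC50.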
# [15] = Cell Viability - LYMP1-002 - Assay at 40 hr (AID 994); conditions: LYMP1-002 lymphoblastoid cell viability; series mostly up to 92.2 µM; further: nearly all actives have a fitted effect of over 60% in size
# Method in brief: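 Cells are plated at 2500 per well and rested 5 hr at 37 C. Compounds are added and incubated 40 hr at 37 C. CellTiter-Glo reagent is added for 30 min at room temperature before luminescence is read.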
# [16] = biological target: Retinoic acid receptor RXR-alpha (Homo sapiens) (UniProt P19793); test: qHTS assay for small molecule agonists of retinoid X receptor alpha signaling (AID 588544; calls by dose curve); conditions: HEK293T RXRa-UAS-bla, beta-lactamase reporter, 18 h; series mostly up to 76.7 µM
# [17] = biological target: Retinoic acid receptor RXR-alpha (Homo sapiens) (UniProt P19793); test: qHTS assay for small molecule antagonists of retinoid X receptor alpha signaling (AID 588546; active means well fitted inhibition curve with a large enough effect in the signal ratio, with a control signal flat, not every such curve was filed as active; the % refers to the signal ratio;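 further: cells stimulated with 9-cis-retinoic acid as agonist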); conditions: HEK293T RXRa-UAS-bla, beta-lactamase ratio, antagonist mode
# Method in brief: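 Beta-lactamase reporter inhibition, read as CCF4 fluorescence ratio (ex 405, em 460/530 nm) after 2 h at RT. HEK293T UAS-bla cells, 2500/well, were stimulated with 9-cis-RA at 500 or 100 nM final alongside test compound for 18 h at 37 C.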
# [18] = qHTS assay for small molecule agonists of the antioxidant response element (ARE) signaling pathway measured by Nrf2-dependant transcriptional activity (AID 720636; active means well fitted curve in the direction sought with a large enough effect in the repeat runs; an effect the other way counts as inactive or inconclusive;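 further: HepG2 cells with an ARE-driven luciferase reporter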); conditions: ARE-luc HepG2, Nrf2 luciferase reporter, 16 h; series mostly up to 92.4 µM
# Method in brief: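 Reporter gene assay, HepG2 ARE-luc: 16 hr compound, 37 C, 5% CO2; read-out luciferase luminescence.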
# [19] = qHTS assay for small molecule activators of the human pregnane X receptor (PXR) signaling pathway (AID 720659; call rule not given here); conditions: DPX-2 HepG2 CYP3A4-luciferase, 24 h; series mostly up to 92.3 µM
# [20] = Cell Viability - H-4-II-E (AID 543); conditions: H-4-II-E rat hepatoma viability; series mostly up to 92.2 µM;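 further: cells exposed to compound for 40 hours; nearly all actives have a fitted effect of over 35% in size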
# Method in brief: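 Cells seeded at 1500 per well and rested 5 hr; compounds added; 40 hr incubation at 37 °C; CellTiter-Glo added, 20 min at room temperature; luminescence read. Hill-equation fits gave AC50.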
# Retinoic acid receptor RXR-alpha (Homo sapiens), sequence (P19793 whole entry, looked up): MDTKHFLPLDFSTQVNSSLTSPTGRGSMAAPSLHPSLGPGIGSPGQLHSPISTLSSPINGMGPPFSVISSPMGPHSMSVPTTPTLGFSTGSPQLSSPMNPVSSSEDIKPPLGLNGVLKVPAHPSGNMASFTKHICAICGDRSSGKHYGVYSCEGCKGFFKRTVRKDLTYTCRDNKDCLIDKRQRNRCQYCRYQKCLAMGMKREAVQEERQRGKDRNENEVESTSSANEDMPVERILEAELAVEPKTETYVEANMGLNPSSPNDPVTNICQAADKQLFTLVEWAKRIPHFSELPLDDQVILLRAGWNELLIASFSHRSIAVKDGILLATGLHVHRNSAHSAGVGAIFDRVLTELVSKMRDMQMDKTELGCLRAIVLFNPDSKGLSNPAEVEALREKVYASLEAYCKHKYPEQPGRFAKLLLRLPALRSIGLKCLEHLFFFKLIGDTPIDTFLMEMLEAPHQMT
Structure (SMILES),Potency [1] [µM],Potency [2],Potency [3],Potency [4],Potency [5],Potency [6],Potency [7],Potency [8],Potency [9],Potency [10],Potency [11],Potency [12],Potency [13],Potency [14],Potency [15],outcome [16],max response [17],Potency [18],outcome [19],Potency [20]
CC(C)[C@]12CC(=O)[C@H](C)[C@H]1C2,> 92,inactive,inactive,inactive,inactive,inactive,inactive,inactive,inactive,inactive,inactive,inactive,inactive,inactive,inactive,inactive,7% and 0.913%,inactive,inactive,–
CCOP(=O)(OCC)OCC,> 92,inactive,inactive,–,inactive,inactive,inactive,inactive,–,inactive,inactive,–,–,inactive,–,inactive,10.3% and -4.1%,–,inactive,inactive
COC(=O)Nc1cccc(OC(=O)Nc2cccc(C)c2)c1,> 92,inactive,39.8 µM (active),inactive,inactive,inactive,inactive,–,inactive,inactive,inactive,inactive,inactive,inactive,–,inactive,4.03%,–,–,–
CCCCOCC1CO1 (stereo not given),> 92,inactive,inactive,inactive,inactive,inactive,–,inactive,–,inactive,inactive,inactive,–,inactive,inactive,–,20.3%,inactive,inactive,inactive
OCC(Cl)CCl (stereo not given),> 92,inactive,inactive,inactive,inactive,inactive,inactive,inactive,inactive,inactive,–,inactive,inactive,inactive,inactive,inactive,–,inactive,inactive,inactive
Oc1cc(Cl)ccc1Cl,> 92,inactive,–,inactive,inactive,inactive,inactive,inactive,inactive,inactive,inactive,inactive,–,–,inactive,inactive,8.9% and 7.36%,–,inactive,inactive
ClCC(Br)CBr (stereo not given),> 92,inactive,inactive,inactive,inactive,inactive,–,inactive,inactive,–,inactive,–,inactive,–,inactive,inactive,–,inactive,inactive,inactive
CCC#N,> 92,inactive,inactive,–,inactive,inactive,inactive,–,inactive,inactive,inactive,inactive,inactive,inactive,inactive,inactive,10.5%,inactive,inactive,–
NNC(N)=S,> 92,inactive,–,inactive,inactive,inactive,inactive,inactive,–,inactive,inactive,inactive,inactive,inactive,inactive,–,–,–,inactive,inactive
ClC(Cl)C(Cl)Cl,> 92,inactive,inactive,inactive,–,inactive,inactive,–,inactive,–,inactive,inactive,inactive,inactive,inactive,inactive,4.18%,inactive,inactive,inactive
OC[P+](CO)(CO)CO,> 92,0.501 µM (active),inactive,15.8 µM (active),–,25.1 µM (active),15.8 µM (active),–,12.6 µM (active),–,20 µM (active),15.8 µM (active),20 µM (active),12.6 µM (active),inactive,–,-5.42% and -52.4%,inactive,–,–
C1CC2OC2CC1C1CO1 (stereo not given),> 92,inactive,–,inactive,inactive,inactive,inactive,inactive,inactive,inactive,–,inactive,inactive,inactive,inactive,inactive,–,inactive,inactive,inactive
CCNCC,> 92,inactive,inactive,inactive,inactive,inactive,inactive,inactive,inactive,inactive,–,inactive,–,inactive,inactive,inactive,–,inactive,inactive,inactive
c1ccc(C2CO2)cc1 (stereo not given),> 92,inactive,inactive,inactive,inactive,inactive,inactive,inactive,–,inactive,inactive,–,inactive,inactive,inactive,inactive,32.3%,inactive,inactive,inactive
Cc1ccc(N)cc1C,> 92,inactive,–,inactive,inactive,inactive,inactive,inactive,inactive,inactive,inactive,inactive,inactive,inactive,inactive,inactive,-2%,inactive,inactive,inactive
